The structures appear in SMILES notation. In all, about 320,000 compounds went through this assay and about 2,200 (0.69%) were called active. This is one part of a sample in which actives are shown more often than they occur. Values without a mark were called inactive.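 Rule for the calls: active = inhibition above the mean of all tested compounds plus 3 SD, cutoff set per campaign (cut at about 30% in these data); inactive = the rest.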

As a reminder, the inhibition is the change of the read-out against control, counted positive when it falls.

The target in the experiment is Bcl-2-like protein 1 (Homo sapiens) (UniProt Q07817). The experiment in a line: inhibitors of human Bcl-xL, primary screen, biochemical, fluorescence polarization, HTS (AID 2129).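 Note: 0% = DMSO wells and 100% = unlabeled Bim-BH3 peptide competitor; inhibitors lower millipolarization by displacing the labeled peptide.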 As to conditions: GST-Bcl-xL / FITC-Bim BH3 peptide fluorescence polarization; at 10.9 µM; hits give high values.
Chain of Bcl-2-like protein 1 (Homo sapiens) (Q07817 whole entry, looked up): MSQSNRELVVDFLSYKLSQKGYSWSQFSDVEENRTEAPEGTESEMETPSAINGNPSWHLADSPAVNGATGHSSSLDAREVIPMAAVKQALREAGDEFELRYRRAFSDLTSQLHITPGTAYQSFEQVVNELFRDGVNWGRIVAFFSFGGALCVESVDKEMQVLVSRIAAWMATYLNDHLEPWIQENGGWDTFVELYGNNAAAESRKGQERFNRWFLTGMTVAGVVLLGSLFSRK
In the case of `CC(OC(=O)C1CC(=O)N(Cc2ccccc2)C1)C(=O)Nc1ccccc1[N+](=O)[O-]` (centres undefined), the inhibition is 5.02%.

`CC(=O)c1cnn(-c2cc(Oc3ccc(F)cc3)ncn2)c1C`: the inhibition is 2.24%.

Turning to `Oc1ccc(C2Nc3cccc4cccc(c34)N2)cc1`, the inhibition was 15.2%.

With `CN1c2ccc(C=O)c3c(C=O)ccc(c23)N(C)C1(C)C`, the inhibition is 144% (active).

As for `COc1ccc(CNC(=O)C2CCN(S(=O)(=O)c3ccc(SC)cc3)CC2)cc1`, the inhibition was 9.54%.

Regarding `O=C1CCCN1CCCNC(=S)Nc1ccc(F)c(Cl)c1`, the inhibition was 5.5%.

For `CN(c1ccc(OCC(=O)O)cc1)S(=O)(=O)c1ccc2ccccc2c1`, the inhibition was 4.89%.

As to `NC(=O)COC(=O)c1ccc2c(c1)C(=O)N(Cc1ccco1)C2=O`, the inhibition is 4.63%.

Consider `CCC1CCCCN1C(=O)CSc1nc2c(c(=O)n1C)SC(C)C2` (centres undefined), for which the inhibition is 2.98%.

In the case of `COC(=O)c1cccc(N2C(=O)C3C4C=CC(CC4)C3C2=O)c1` (centres undefined), the inhibition was 2.84%.

Consider `COc1ccc2cc(C(=O)C3CCCN(C(=O)c4sc(C)nc4C)C3)ccc2c1` (centres undefined), for which the inhibition was 3%.

For the compound `COc1ccc(-c2onc3ccc(C(C)=O)cc23)cc1`, the inhibition was 178% (active).

Turning to `CCCn1c(O)c(CN2CCCC(C)C2)c(C)c(C#N)c1=O` (centres undefined), the inhibition was 53.4% (active).

Take `COC(=O)c1sc(NC(=S)NC(=O)c2ccc(C)cc2)nc1C`: the inhibition is 90.6% (active).

Consider `COc1ccc(N2CC(C(=O)NCCN3C(=O)S/C(=C\c4cccnc4)C3=O)CC2=O)c(OC)c1` (centres undefined), for which the inhibition is 149% (active).

Take `CC1(C)C=C2[C@H]3CC[C@@H]4[C@@]5(C)CCC(=O)C(C)(C)[C@@H]5CC[C@@]4(C)[C@]3(C)CC[C@@]2(C(=O)O)CC1`: the inhibition was 5.29%.

Take `Cc1cccc(NC(=O)c2cc(S(=O)(=O)N3CCC4(CC3)OCCO4)ccc2F)c1`: the inhibition was 0.06%.

Turning to `O=C(CSc1ncccn1)N1CCCC1`, the inhibition is 1.98%.

On to `C[N+](C)(CCCCCC[N+](C)(C)CCCN1C(=O)c2cccc3cccc(c23)C1=O)CCCN1C(=O)c2cccc3cccc(c23)C1=O`, for which the inhibition was 1.22%.

Take `COc1ccc(NC(=S)N2N=CCC2c2ccccc2)cc1` (centres undefined): the inhibition is 1.8%.

Regarding `COc1ccccc1C1CCN(c2ccc([N+](=O)[O-])cn2)CC1`, the inhibition is 6.64%.

Turning to `COC(=O)C1CCN(C(=O)c2cc(=O)[nH]c3ccccc23)CC1`, the inhibition is 1.35%.

Consider `CC1(C)Cc2c(C#N)c(SCc3nc4ccccc4[nH]3)nc(N3CCOCC3)c2CO1`, for which the inhibition was 6.67%.

Consider `Cc1ccc(S(=O)(=O)N(C)C)cc1NC(=O)c1n[nH]c(=O)c2ccccc12`, for which the inhibition is -2.28%.

The values are drawn from PubChem BioAssay AID2129 (The Scripps Research Institute Molecular Screening Center, 2009).
